Our source for the survival values is PubChem BioAssay AID463173 (ICCB-Longwood Screening Facility, Harvard Medical School, 2010).

Among all 52,000 compounds or so, about 4,300 (8.3%) were called active. Shown is part of a subset that was picked to be rich in actives. Unmarked numbers belong to inactive results. Cut-off read from the data, not from the text of the source: active = survival mostly below about 52% (no sharp cut-off); inactive = mostly above about 56%.

This test relates to DeltatarO mutant. Description: growth inhibition of S. aureus wild type versus tarO mutant, primary screen, teichoic acid synthesis inhibitors, RN4220, OD600 (AID 463173). The conditions noted are these: OD600, 18 h, stronger effect = lower value, screened at 18.75 µg/mL (by protocol).
Take `Cc1ccc2c(c1)cc1c(=O)n(CC(=O)NCc3ccco3)nc(C)n12`: the survival is 84%.

With `CCc1ccccc1Nc1cc(C(=O)NCc2ccc(C)cc2)c2ccccc2n1`, the survival was 69%.

For the compound `CCc1ccc(OCC(=O)N(Cc2ccc(C)cc2)Cc2ccco2)cc1`, the survival is 91%.

Consider `Cc1ccc(Cl)cc1N1CCN(CCNC(=O)Nc2ccc(Cl)cc2)CC1`, for which the survival was -4% (active).

For `Cc1cc(=O)[nH]c2c(C)c(Cl)ccc12`, the survival is 93%.

As for `CCN1C(C(=O)c2ccccc2)=C(OC(=O)c2ccc(OC)cc2)c2ccccc2S1(=O)=O`, the survival is 46% (active).

In the case of `Cc1cccc(-c2nc3c4ccccc4nc(NCc4ccccc4Cl)n3n2)c1`, the survival was 138%.

Regarding `Cc1ccc(-c2noc(-c3ccccc3OCC(=O)Nc3ccccc3[N+](=O)[O-])n2)cc1`, the survival was 60%.

Regarding `COc1ccc(-n2c(-c3ccc(C)cc3)cc3c2CC(C)(C)CC3=O)c(OC)c1`, the survival is 101%.

`CCCCN(C)C(=O)Cn1cnc2sc(C)c(S(=O)(=O)N3CCN(c4ccccc4OC)CC3)c2c1=O`: the survival is 70%.

Take `Cc1ccc(NC(=O)N2CCN(c3cc(-c4noc(C)n4)ccc3C)CC2)c(C)c1`: the survival was 88%.

For `COc1ccc(CCNC(=O)c2cc3c(-c4ccccc4F)nn(C)c3s2)c(OC)c1`, the survival was 85%.

With `CCSc1ncc(Cl)c(C(=O)Nc2ccc(S(=O)(=O)N(C)c3ccccc3)cc2)n1`, the survival was 71%.

`[O-][n+]1onc2c1CCC1N(O)C(c3ccccc3)CC21O` (stereo not drawn): the survival was 80%.

For the compound `CCc1ccc(C2=CC(c3cccc(C)c3)n3c(nc4ccccc43)N2)cc1` (stereo not drawn), the survival was 80%.

As for `Fc1cccc(CSc2nc(NCCc3ccccc3)c3ccccc3n2)c1`, the survival was 20% (active).

As for `CCOC(=O)c1c(C)[nH]c(C)c1S(=O)(=O)N1CCCC(C(=O)Nc2cc(C)ccc2C)C1` (stereo not drawn), the survival was 83%.

For `CN(C)c1cccc(C(=O)Nc2ccc(-c3nc4ccccc4s3)cc2)c1`, the survival is 106%.

In the case of `Cc1ccc(NC(=O)Nc2nnc(SCC(=O)Nc3ccc(F)cc3F)s2)cc1`, the survival was 102%.

With `Cc1cc(N2CCN(c3ccc(F)cc3)CC2)n2cnnc2n1`, the survival is 79%.

Turning to `CCN(CC)S(=O)(=O)c1ccc2oc(C(=O)NCc3ccccc3OC)c(C)c2c1`, the survival was 71%.

In the case of `O=C(CSc1ncc(-c2ccccc2)[nH]1)Nc1ccc(Cl)cc1`, the survival was 36% (active).

Take `COc1cccc(COC(=O)c2nn(-c3ccccc3)nc2N)c1`: the survival was 15% (active).

With `CCN(CC)c1cc(NC2CCCCC2)c2c3c(onc13)-c1ccccc1C2=O`, the survival is 1% (active).

Take `O=C(CSc1nnc2scc(-c3ccccc3)n12)Nc1ccc(Cl)cc1`: the survival was 56%.

`Cc1ccc(CCNC(=O)c2sc3ncccc3c2-n2c(C)ccc2C)cc1`: the survival was 64%.

In the case of `CCn1c2ccccc2c2nnc(SCCN3CCCCC3)nc21`, the survival was 82%.

`Cc1ccc(-c2nn3c(-c4ccccc4C)nnc3c3ccccc23)cc1`: the survival was 40%.

As for `CCOc1ccc2c(c1)c(=O)c(S(=O)(=O)c1ccc(C)cc1)cn2CC(=O)Nc1ccc(C)cc1`, the survival was 66%.

For the compound `O=C1C2C3c4ccccc4C(c4ccccc43)C2C(=O)N1CN1CCOCC1` (stereo not drawn), the survival was 78%.

Consider `N#C/C(=C\c1ccc[nH]1)C(=O)N1CCc2ccccc2C1`, for which the survival was 72%.

Take `CN(C)CCNC(=O)Cn1c(=O)c2cccn2c2ccc(F)cc21`: the survival is 103%.

For the compound `COc1ccc(Br)cc1CNC(=O)CN1C(=O)CCCc2ccccc21`, the survival was 80%.

With `CN=C1SC(CC(=O)NC)C(=O)N1C` (stereo not drawn), the survival was 86%.

Regarding `CCc1ccc(Nc2ncnc3sc4c(c23)CCCC4)cc1`, the survival was 72%.

Turning to `CCOc1ccc(CCNC(=O)CCn2c(=O)c3cccn3c3cccnc32)cc1`, the survival is 89%.

On to `CCOc1ccccc1Nc1sc(C(=O)c2ccc(Cl)cc2)c(N)c1C#N`, for which the survival was 94%.

For the compound `COc1ccc(OC)c(NC(=O)CSc2cn(CC(=O)N3CCCCCC3)c3ccccc23)c1`, the survival is 85%.

In the case of `O=C(c1ccco1)n1nc(-c2ccccc2)nc1NCc1ccc(Cl)cc1`, the survival was 91%.

For `Cc1cc2nc(-c3ccc(OCc4ccc(F)cc4)cc3)cc(C(F)(F)F)n2n1`, the survival was 34% (active).

In the case of `Cc1ccc(Nc2nnc(-c3ccc(C)c(S(=O)(=O)N4CCN(C)CC4)c3)c3ccccc23)cc1`, the survival was 80%.

On to `COC(=O)c1cc2sc(C)cc2n1Cc1ccc(Br)cc1F`, for which the survival is 89%.

Take `COc1ccccc1CNC(=O)CCC(=O)N1CC(C)Sc2ccccc21` (stereo not drawn): the survival was 111%.

For the compound `Cn1c(=O)c2c(nc(NCc3ccccc3)n2Cc2ccccc2)n(C)c1=O`, the survival was 38% (active).

For `CCOC(=O)c1c(NC(=O)CS(=O)(=O)c2ccc(C)cc2)sc2c1CCCCC2`, the survival was 66%.

Consider `CC1Cc2ccccc2N1C(=O)CSc1nnc(-c2ccccc2Cl)o1` (stereo not drawn), for which the survival is 49% (active).

Consider `Cc1ccc2c(C)c(C(=O)N(Cc3ccc(Cl)cc3)C3CCS(=O)(=O)C3)oc2c1` (stereo not drawn), for which the survival is 34% (active).

As for `CC(=O)c1ccc(OC(=O)c2c(-c3ccccc3Cl)noc2C)cc1`, the survival is 94%.

As to `Cc1ccc(C)c(N2CCN(S(=O)(=O)c3ccc4c(c3)n(C)c(=O)c(=O)n4C)CC2)c1`, the survival was 76%.

Consider `COc1cccc(NS(=O)(=O)c2ccc3[nH]cc(C(=O)N4CCCCCC4)c(=O)c3c2)c1`, for which the survival was 124%.

Consider `Cc1cc2nc(-c3ccc(NC(=O)c4cc5ccccc5o4)cc3)oc2cc1C`, for which the survival is 51%.

On to `COC(=O)CCNC(=O)NC(CCC(C)C)c1c(-n2cccc2)sc2c1CCN(C)C2` (stereo not drawn), for which the survival is 75%.

Take `Cc1ccc(CNC(=O)CCS(=O)(=O)c2cc3c4c(c2)CCN4C(=O)CC3)cc1`: the survival was 67%.

On to `N#C/C(=C/c1ccc(-c2cc(C(=O)O)ccc2Cl)o1)C(=O)NCCc1c[nH]c2ccccc12`, for which the survival is 12% (active).

With `CCS(=O)(=O)N1CCc2cc(C(=O)Nc3cccc(NC(C)=O)c3)ccc21`, the survival is 42% (active).

For `COc1ccc(-c2nn3c(-c4ccccc4C)nnc3c3ccccc23)cc1`, the survival was 2% (active).

`CCOC(=O)c1cc2c(=O)n3ccccc3nc2n(CC2CCCO2)c1=NC(=O)c1cccc(C(F)(F)F)c1` (stereo not drawn): the survival is 97%.

In the case of `Cc1ccccc1NC(=O)N1CCCC(c2nc(-c3ccc(F)cc3)no2)C1` (stereo not drawn), the survival is 93%.

Consider `CC(C)Nc1c(-c2ccccc2)nc2ccccn12`, for which the survival is 105%.

Turning to `COC(=O)c1cc2occc2n1Cc1nc(-c2ccc(C)cc2)oc1C`, the survival is 69%.

For the compound `O=C(CCN1CCOCC1)N1N=C(c2ccccc2)CC1c1ccco1` (stereo not drawn), the survival is 89%.

For the compound `O=C(OC(C(=O)NC1CCCC1)c1cccnc1)C1=Cc2ccccc2OC1` (stereo not drawn), the survival was 96%.

In the case of `O=C(CS(=O)(=O)c1cccc2nsnc12)Nc1ccc(F)cc1`, the survival is 97%.

As to `COc1cc(OC)c(NC(=O)CCNS(=O)(=O)c2ccc3c(c2)oc(=O)n3C)cc1Cl`, the survival is 83%.

With `O=C(Cn1nc(-c2ccccc2)ccc1=O)NCC1COCCO1` (stereo not drawn), the survival was 92%.

Regarding `CCOC(=O)c1cc(-c2ccccc2)n(-c2cccc(C(=O)Nc3cccc(C(C)=O)c3)c2)c1C`, the survival is 89%.

With `CCC(=O)/C=C1/Sc2ccc(C)cc2N1CC`, the survival was 97%.

Consider `CCCCN(c1ccccc1)S(=O)(=O)c1cc2c3c(c1)C(C)C(=O)N3CCC2` (stereo not drawn), for which the survival was 69%.

With `CCN(CC)C(=O)c1sc2c(c1C)c(=O)n(-c1ccccc1)c(=O)n2Cc1cc(=O)n2ccccc2n1`, the survival is 47% (active).

As to `Cn1c(=O)cc(SCC(=O)NCc2ccc(F)cc2)c2cc(Cl)ccc21`, the survival is 88%.

Turning to `COc1cc(OC)c(NC(=O)c2c3c(nc4ccccc24)C(=O)N(C2CCCCC2)C3)cc1Cl`, the survival was 60%.

With `Cc1ccc(C)c(NS(=O)(=O)c2cc3c4c(c2)C(C)C(=O)N4CCC3)c1` (stereo not drawn), the survival was 106%.

Turning to `COc1ccccc1NC(=O)C1=C(C)NC(=S)NC1C` (stereo not drawn), the survival is 86%.

As for `CCC1CN(C(=O)N2CCC(C(=O)Nc3cc(C)ccc3C)CC2)c2ccccc2O1` (stereo not drawn), the survival was 98%.

On to `CN1CCc2c(sc(NC(=O)CSc3ccccc3)c2-c2nc3ccccc3s2)C1`, for which the survival was 73%.

Take `COc1ccc(CCNC(=O)C(=O)NCC(c2ccc3c(c2)OCO3)N2CCOCC2)cc1` (stereo not drawn): the survival is 32% (active).

Turning to `CCn1c(=O)cc(OCC(=O)NCc2ccccc2OC)c2ccccc21`, the survival was 60%.

On to `CCOC(=O)CN1C(=O)N(c2ccc(C)c(C)c2)S(=O)(=O)c2ccccc21`, for which the survival was 80%.

As to `COc1cc(NC(=O)c2c(C)nn(-c3ccc(F)cc3)c2-n2cccc2)cc(OC)c1`, the survival is 78%.

For the compound `Cc1ccc(C)c(NC(c2ccccc2)c2nnc(-c3ccccc3F)o2)c1` (stereo not drawn), the survival is 4% (active).

Turning to `CCc1ccc(C2c3c(oc4ccc(F)cc4c3=O)C(=O)N2CCc2ccc(OC)cc2)cc1` (stereo not drawn), the survival was 94%.

For the compound `CC1CCCN(Cc2nc3c(c(=O)n(C)c(=O)n3C)n2Cc2ccc(Cl)cc2)C1` (stereo not drawn), the survival was 90%.

In the case of `CCCN(CCC)c1cc(C)nc2nc(-c3ccc(C(C)(C)C)cc3)nn12`, the survival was 103%.

For `Cc1cc(C)c2nc(NC(=O)c3ccc(S(=O)(=O)N4CCCC4)cc3)sc2c1`, the survival was 102%.

In the case of `C/C=C(\C)C(=O)OC1c2c(ccc3ccc(=O)oc23)OC(C)(C)C1OC(C)=O` (stereo not drawn), the survival was 60%.

On to `COc1ccc(OC)c(NC(=O)Cn2c(CCC(=O)O)ccc2-c2ccccc2)c1`, for which the survival was 103%.

For the compound `Cc1ccc(NC(=O)/C=C/c2ccc(C)o2)c(C)c1`, the survival was 46%.

On to `CC(C)(C)c1ccc(-c2nc(S(=O)(=O)c3ccccc3)c(N3CCOCC3)o2)cc1`, for which the survival is 37% (active).

`Cc1ccc(S(=O)(=O)N(C)c2ccc3sc(C)nc3c2)cc1`: the survival is 91%.

Regarding `CCN(c1ccccc1)c1nnc(NC(=O)Nc2cccc(C(F)(F)F)c2)s1`, the survival was 88%.

For the compound `COc1ccc(NC(=O)CCS(=O)(=O)c2nc(-c3ccc4c(c3)OCO4)cc(C(F)(F)F)n2)cc1OC`, the survival is 79%.

Take `Cc1cc(=O)n2c(C(=O)Nc3ccc(Br)cc3)c(C(=O)Nc3ccccc3)sc2n1`: the survival is 62%.

For the compound `CCc1ccccc1NC(=O)Cn1nc(-c2cc(C)ccc2C)c2c(c1=O)CCCC2`, the survival was 41% (active).
